# GAA glycogen mod: GAA glycogen-cleavage inhibition or activation; P10253; recombinant GAA, glycogen substrate, Amplex Red glucose oxidase fluorescence; Potency, µM (doses to about 76.4 µM), for inactives: top-dose activity change, negative = inhibition, most hits filed as inhibitors; 0.38% of 300,000 active; AID 2100;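 also: 0% = full enzyme reaction and -100% = no-enzyme basal signal; the screen sought inhibitors and activators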
#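 Recombinant human alpha-glucosidase (4 nM final) hydrolysed bovine liver glycogen (30 ug) for 40 min at 37 C in pH 5.0 citrate/phosphate with 0.01% Tween-20. Released glucose detected by glucose oxidase/Amplex Red, Ex 573/Em 610 nm. Compounds up to 77 uM; AC50 from Hill fits.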
# GAA inhib: inhibitors of human lysosomal alpha-glucosidase; 0.005% of 200,000 active; Potency, µM (doses to about 76.9 µM), inactives show at the highest dose activity change, negative = inhibition, hits mostly inhibitors; AID 1466; purified human GAA, 4-MU-alpha-glucoside fluorescence;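 also: plate controls were uninhibited enzyme wells for no effect and no-enzyme background for full effect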
#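 Enzyme (4 nM final) mixed with compound (up to 77 uM), then 4-MU-alpha-D-pyranoside (400 uM final) added; 20 min at room temperature, pH 5.0. Reaction stopped at pH 10, fluorescence read, AC50 derived by Hill fit.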
# N370S GC: inhibitors or activators of N370S glucocerebrosidase for Gaucher disease. N370S GC spleen homogenate, 4MU-glucoside fluorescence. Potency, µM (top dose mostly 59.4 µM), inactives show top-dose activity change, negative = inhibition, most hits filed as inhibitors. 0.092% of 330,000 active;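 also: 0% = full enzyme activity and -100% = no enzyme basal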
# LMNA splice mod: modulators of lamin A splicing. HeLa LMNA splicing GFP/RFP minigene ratio, 48 h. Potency, µM (top dose mostly 46.1 µM), for the others: at the highest dose ratio change, negative = inhibition, usual class: inhibitors. 0.01% of 200,000 active; active = well fitted inhibition curve with a large enough effect in the signal ratio, with a control signal flat, not every such curve was filed as active; inconclusive = small, poorly fitted or top-dose-only effect, or effect the other way, or a change in a side signal; the % refers to the signal ratio
#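 S3 HeLa stable clones carrying a lamin A-EGFP splicing minigene plus DsRed2 were seeded at 600 cells/well in Opti-MEM with 2% FBS, pin-dosed and incubated 48 h at 37°C. Acumen cytometry (488 nm) gave the GFP/RFP total-intensity ratio.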
# GAA spleen mod: inhibits or activates alpha-glucosidase in human spleen homogenate; P10253; 0.006% of 240,000 active; human spleen homogenate, 4-MU-alpha-glucoside fluorescence; Potency, µM (series often up to 79.9 µM), inactives show at the top dose activity change, negative = inhibition, actives largely listed as inhibitors; AID 2112;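 also: 0% = enzyme with vehicle and -100% = no enzyme basal signal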
#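 Human spleen homogenate (1 ug) incubated with compounds and 1 mM 4-methylumbelliferyl-alpha-D-glucopyranoside in pH 5.0 citrate/phosphate buffer, 37 C, 40 min. Stopped at pH 10; 4-MU fluorescence (Ex 365/Em 440 nm); AC50 by Hill fit.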
# * hit, by the source's call; u = inconclusive; x = no result given; ! = not active in a repeat; [ ] = another dose, or the depositor's remark. Sampled rows, rich in hits. Any-hit rate of the full collection: about 0.41%. Unless noted, calls follow the shape of the dose curve; as a rule, active = well fitted curve in the direction sought with a large enough effect; inconclusive = small, poorly fitted or top-dose-only effect, or another doubt; inactive = no such curve, though single readings can be large; an effect the other way counts as inactive or inconclusive. Unless noted, % is scaled to controls: 0 for no effect and ±100 for the full control effect; potency is read from the fitted curve at half-maximal effect.
SMILES,GAA glycogen mod,GAA inhib,N370S GC,LMNA splice mod,GAA spleen mod
O=C(Nc1ccc2nc(SCC(=O)N3CCOCC3)sc2c1)c1ccccc1Cl,0%[76.3 µM],x,x,-5%[46 µM],x
O=C1OCC2=C1C(c1ccc(F)cc1)Sc1ccccc1N2 (centres undefined),3%,-8%,18µM*,-6%,-8%
CCOc1ccc(N(CC(=O)Nc2ccc(C)c(C)c2)S(=O)(=O)c2c(C)[nH]c(=O)[nH]c2=O)cc1,-11%,x,7.1µM*,x,2%
Cc1cc(=O)oc2cc(O[C@@H]3O[C@H](C(=O)O)[C@@H](O)[C@H](O)[C@H]3O)ccc12,x,x,u,x,12%
COc1cc(/C=N/Nc2nc3ccccc3[nH]2)cc(OC)c1O,20µM*,5%,-11%,u,-5%
OCCN1CCN(c2ncnc3sc4c(c23)CCCC4)CC1,-12%[76.3 µM],x,-18%,x,x
COc1ccc(NC(=O)CC2C(=O)N(c3cccc(OC)c3)C(=O)N2CCC2=CCCCC2)cc1 (centres undefined),-16%[76.3 µM],x,x,x,x
Cc1ccccc1S(=O)(=O)NNC(=O)C(=O)NNc1ccccn1,3.5µM*,-2%,4%,u,4%
Cc1cc(OI)c(C(C)C)cc1-c1cc(C(C)C)c(OI)cc1C,x,x,6%,u,-3%
O=C1NCCCC2c3c(cc(Br)c(O)c3Br)OC12N1CCOCC1 (centres undefined),-14%,-1%,-8%,7%,-1%
CC(C)(Cc1ccc(O)cc1)NC(=O)CC(=O)N=Nc1c(O)[nH]c2cc(Br)ccc12,12%,-1%,11µM*,x,1%
C#CCOCCOCCOCCNc1nc(N2CCN(C(=O)CCCCCCCCCCNC(=O)[C@H](CCCCN)n3cc(CCO)nn3)CC2)nc(N2CCN(C(=O)CCCCCCCCCCNC(=O)[C@H](CCCN=C(N)N)n3cc(C[C@@H](C)CC)nn3)CC2)n1,x,x,7.9µM*,x,x
COC(=O)Nc1c(-c2ccccc2)nc2ccc(Cl)cn12,6%[76.3 µM],x,-6%,x,x
O=C1NN(c2ccc(Br)cc2)C(=O)/C1=C\c1ccc(O)cc1O,8.9µM*,x,u,x,x
CC(C)(C)OC(=O)N1CCC(c2c(C(=O)NCc3ccccn3)cnn2-c2ccccc2)CC1,x,x,x,1%[46 µM],x
O=C(Nc1ccccc1F)C(Cc1ccccc1)N1Cc2ccccc2C1=O (centres undefined),5%[76.3 µM],x,x,14%[46 µM],x
Cc1ccc(Sc2cncc3sc(C(N)=O)cc23)cc1,x,x,-1%,x,0%
CC(C)([CH2][Sn]([CH2]C(C)(C)c1ccccc1)([CH2]C(C)(C)c1ccccc1)[O][Sn]([CH2]C(C)(C)c1ccccc1)([CH2]C(C)(C)c1ccccc1)[CH2]C(C)(C)c1ccccc1)c1ccccc1,x,x,-1%,x,5%
CCOC(=O)NC1(NCc2ccccc2)Oc2ccccc2O1,16µM*,4%,-1%,u,1%
Nc1ccc(O)cc1C(=O)OCC(=O)C12CC3CC(CC(C3)C1)C2,16µM*,u,14%,-5%,-7%
CC1(C)CC(=O)C(c2c[nH]c3ccccc23)C(=O)C1,10µM*,5%,16%,x,-3%
O=S(=O)(c1ccc(NC(=S)N/N=C/c2ccc(O)c(O)c2)cc1)N1CCOCC1,25µM*,x,-16%,x,-9%
C=CCN1c2ccccc2[C@]23C[C@@H](C(=O)OC)N(C(=O)COCc4ccccc4)C2=NC(C(=O)OC)=C(C(=O)OC)[C@H]13,x,x,-21%[12.8 µM],u,5%[17.4 µM]
CCOC(=O)c1cc(-c2ccc(OC)cc2)nc2c1c(C)nn2CCC#N,-25%,13%,12%,6%,24%
CCCCCCc1ccc(C(=O)CCN(C)C)cc1,x,x,x,x,9%
SMILES,GAA glycogen mod,GAA inhib,N370S GC,LMNA splice mod,GAA spleen mod
CCS(=O)(=O)Nc1c(C(=O)OC)[nH]c2ccccc12,4.5µM*,-3%,-4%,1%,-1%
COc1ccc(NCc2ccc(OC)c(Cn3ccnc3)c2)c(OC)c1,7µM*,x,-3%,x,x
Cc1ccc(-c2nnc(Nc3ccc(C(N)=O)cc3)c3ccccc23)cc1S(=O)(=O)NCC1CCCO1 (centres undefined),-4%,u,-14%,-11%,-2%
CC(=O)c1c(O)cccc1O,x,x,-8%,x,-5%
COc1ccc2c(c1OC)C(=O)OC2CC(=O)c1ccc(O)c(O)c1 (centres undefined),14µM*,-5%,-15%,13%,-6%
COc1cccc(/C=C2/C(=O)NN(c3ccc(F)cc3)C2=O)c1,u,x,2%,x,x
CC(=O)N1CCN(c2ccc(NCc3ccccc3)cc2)CC1,14µM*,-3%,-21%,u,-10%
Oc1[nH]c2ccccc2c1C=Nc1ccc2c(c1)OCCO2,32µM*,-3%,-12%,u,-10%
O=c1c2ncn([C@@H]3O[C@@H]4COP(=O)(O)O[C@H]4[C@H]3O)c2nc2[nH]c(-c3ccccc3)cn12,x,x,-4%,x,-2%
COc1ccc(CNc2nc(-c3ccccc3)nc3ccccc23)cc1OC,2%,x,14µM*,x,x

# Assay outcomes deposited in PubChem BioAssay by National Center for Advancing Translational Sciences (NCATS).
